# Measurements published in PMC7862700, “An all-to-all approach to the identification of sequence-specific readers for epigenetic DNA modifications on cytosine”.
# How the values were obtained:
# Assay in all cases: DAPPL (digital affinity profiling via proximity ligation, sequencing); 10 mM Tris-HCl pH 7.5, 50 mM NaCl, 1 mM DTT, 4% glycerol, room temperature, 30 min; GST-TFs on glutathione beads, 16-mer random dsDNA library, 0.1% formaldehyde crosslink after washing; high values mean tight binding
# ELK1 = molecular target: T1, ELK1 (Homo sapiens, UniProt P19419 1-428); settings: protein: recombinant; tags: N-terminal GST; dsDNA, one strand shown
# T1 sequence: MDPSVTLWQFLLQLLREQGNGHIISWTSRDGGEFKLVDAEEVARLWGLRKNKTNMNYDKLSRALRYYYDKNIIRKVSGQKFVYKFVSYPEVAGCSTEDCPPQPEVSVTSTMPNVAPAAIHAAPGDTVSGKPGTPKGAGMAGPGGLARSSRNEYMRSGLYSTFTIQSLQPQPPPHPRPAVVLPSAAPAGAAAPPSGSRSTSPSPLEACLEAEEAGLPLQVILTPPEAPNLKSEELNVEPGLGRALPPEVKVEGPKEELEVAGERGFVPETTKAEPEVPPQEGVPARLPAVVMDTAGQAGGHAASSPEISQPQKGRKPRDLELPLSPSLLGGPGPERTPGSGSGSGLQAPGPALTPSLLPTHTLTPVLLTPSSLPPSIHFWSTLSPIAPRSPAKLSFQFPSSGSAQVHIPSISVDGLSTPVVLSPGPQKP
# In short: (§1)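 Yeast served to express human transcription factors as GST fusions, which were then captured on glutathione beads and labelled with DNA barcodes. Pooled with a tag-only sample, they were incubated with 200 nmole of a 16-mer random double-stranded DNA library for 30 min at room temperature in Tris/NaCl/DTT/glycerol buffer, washed, crosslinked with 0.1% formaldehyde, ligated by proximity, amplified by PCR and sequenced. Dividing each hexamer's read frequency for a factor by its frequency for the tag-only sample gives the binding signal.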
# GABPA = molecular target: T2, GABPA (Homo sapiens, UniProt Q06546 1-454); settings: protein: recombinant; tags: N-terminal GST; dsDNA, one strand shown
# T2 sequence: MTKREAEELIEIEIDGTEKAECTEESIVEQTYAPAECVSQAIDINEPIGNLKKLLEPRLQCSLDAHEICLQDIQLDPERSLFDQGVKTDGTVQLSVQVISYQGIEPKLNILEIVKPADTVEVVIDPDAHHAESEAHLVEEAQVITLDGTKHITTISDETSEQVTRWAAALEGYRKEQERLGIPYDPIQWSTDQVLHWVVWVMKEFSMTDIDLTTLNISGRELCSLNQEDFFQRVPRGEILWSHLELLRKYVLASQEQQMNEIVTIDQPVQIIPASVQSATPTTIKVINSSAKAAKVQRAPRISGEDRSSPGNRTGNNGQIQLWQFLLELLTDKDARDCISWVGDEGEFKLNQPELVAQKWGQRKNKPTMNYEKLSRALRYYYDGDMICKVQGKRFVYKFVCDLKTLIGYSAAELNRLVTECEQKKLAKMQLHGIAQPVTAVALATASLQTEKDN
# In short: as §1
# ERG = molecular target: T3, ERG (Homo sapiens, UniProt P11308 1-479); settings: protein: recombinant; tags: N-terminal GST; dsDNA, one strand shown
# T3 sequence: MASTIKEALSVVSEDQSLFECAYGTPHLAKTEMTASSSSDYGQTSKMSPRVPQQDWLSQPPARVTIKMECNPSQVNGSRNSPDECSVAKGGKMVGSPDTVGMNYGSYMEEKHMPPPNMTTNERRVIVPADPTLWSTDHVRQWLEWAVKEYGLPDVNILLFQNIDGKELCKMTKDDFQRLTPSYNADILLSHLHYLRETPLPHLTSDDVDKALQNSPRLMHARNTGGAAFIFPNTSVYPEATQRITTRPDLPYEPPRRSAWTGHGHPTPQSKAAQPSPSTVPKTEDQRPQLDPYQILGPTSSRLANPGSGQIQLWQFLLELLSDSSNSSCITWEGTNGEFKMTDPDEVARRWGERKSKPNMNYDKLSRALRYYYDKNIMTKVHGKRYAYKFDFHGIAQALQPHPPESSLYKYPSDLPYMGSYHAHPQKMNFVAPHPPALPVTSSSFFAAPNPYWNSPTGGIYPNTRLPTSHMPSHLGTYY
# In short: as §1
# ELF1 = ELF1 (Homo sapiens, UniProt P32519 1-619); settings: protein: recombinant; tags: N-terminal GST; dsDNA, one strand shown
# In short: as §1
# EHF = molecular target: T4, EHF (Homo sapiens, UniProt Q9NZC4 1-300); settings: protein: recombinant; tags: N-terminal GST; dsDNA, one strand shown
# T4 sequence: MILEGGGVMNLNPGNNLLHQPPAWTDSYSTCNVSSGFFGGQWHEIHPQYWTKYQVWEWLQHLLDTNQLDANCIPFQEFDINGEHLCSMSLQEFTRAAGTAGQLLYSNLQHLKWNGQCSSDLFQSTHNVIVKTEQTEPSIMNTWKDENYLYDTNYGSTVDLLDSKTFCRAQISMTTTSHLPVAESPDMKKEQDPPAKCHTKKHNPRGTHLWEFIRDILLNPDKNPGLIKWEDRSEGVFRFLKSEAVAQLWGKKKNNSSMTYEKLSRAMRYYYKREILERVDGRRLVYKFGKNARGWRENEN
# In short: as §1
# HSF1 = HSF1 (Homo sapiens, UniProt Q00613 1-529); settings: protein: recombinant; tags: N-terminal GST; chain copies: 3; dsDNA, one strand shown
# In short: as §1
# SPIC = molecular target: T5, SPIC (Homo sapiens, UniProt Q8N5J4 1-248); settings: protein: recombinant; tags: N-terminal GST; dsDNA, one strand shown
# T5 sequence: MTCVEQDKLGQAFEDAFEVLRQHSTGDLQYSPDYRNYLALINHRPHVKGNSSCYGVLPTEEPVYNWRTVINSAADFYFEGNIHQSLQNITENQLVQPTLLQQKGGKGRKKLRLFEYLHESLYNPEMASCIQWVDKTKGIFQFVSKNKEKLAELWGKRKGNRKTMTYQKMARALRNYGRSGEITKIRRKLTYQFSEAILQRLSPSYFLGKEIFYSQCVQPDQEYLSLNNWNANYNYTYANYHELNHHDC
# In short: as §1
# CRX = CRX (Homo sapiens, UniProt O43186 1-299); settings: protein: recombinant; tags: N-terminal GST; dsDNA, one strand shown
# In short: as §1
# ERF = molecular target: T6, ERF (Homo sapiens, UniProt P50548 1-548); settings: protein: recombinant; tags: N-terminal GST; dsDNA, one strand shown
# T6 sequence: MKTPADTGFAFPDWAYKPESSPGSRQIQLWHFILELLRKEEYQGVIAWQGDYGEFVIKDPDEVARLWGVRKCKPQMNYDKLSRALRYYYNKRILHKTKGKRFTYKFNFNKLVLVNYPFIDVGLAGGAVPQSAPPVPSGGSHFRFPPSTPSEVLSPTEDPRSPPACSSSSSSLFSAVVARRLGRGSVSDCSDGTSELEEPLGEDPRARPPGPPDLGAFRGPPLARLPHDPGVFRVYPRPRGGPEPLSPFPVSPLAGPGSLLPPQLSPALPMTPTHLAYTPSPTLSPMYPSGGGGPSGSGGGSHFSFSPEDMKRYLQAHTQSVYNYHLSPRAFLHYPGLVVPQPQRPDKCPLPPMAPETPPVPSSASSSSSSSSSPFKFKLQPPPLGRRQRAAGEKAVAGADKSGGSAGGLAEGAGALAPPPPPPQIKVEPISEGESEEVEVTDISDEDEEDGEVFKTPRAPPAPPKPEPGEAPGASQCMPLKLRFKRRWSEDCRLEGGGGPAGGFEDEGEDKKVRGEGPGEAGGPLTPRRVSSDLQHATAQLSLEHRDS
# In short: as §1
# ELF3 = molecular target: T7, ELF3 (Homo sapiens, UniProt P78545 1-371); settings: protein: recombinant; tags: N-terminal GST; dsDNA, one strand shown
# T7 sequence: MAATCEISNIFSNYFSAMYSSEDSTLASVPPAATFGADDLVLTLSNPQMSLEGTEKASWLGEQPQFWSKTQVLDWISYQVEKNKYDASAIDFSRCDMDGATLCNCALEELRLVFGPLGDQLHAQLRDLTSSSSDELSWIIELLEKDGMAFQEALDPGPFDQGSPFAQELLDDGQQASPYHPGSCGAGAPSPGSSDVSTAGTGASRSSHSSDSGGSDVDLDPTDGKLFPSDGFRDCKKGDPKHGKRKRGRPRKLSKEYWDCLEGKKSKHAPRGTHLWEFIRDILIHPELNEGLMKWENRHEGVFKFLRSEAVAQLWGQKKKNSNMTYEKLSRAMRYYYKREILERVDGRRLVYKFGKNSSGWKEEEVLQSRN
# In short: as §1
# ELK4 = molecular target: T8, ELK4 (Homo sapiens, UniProt P28324-2 1-405); settings: protein: recombinant; tags: N-terminal GST; dsDNA, one strand shown
# T8 sequence: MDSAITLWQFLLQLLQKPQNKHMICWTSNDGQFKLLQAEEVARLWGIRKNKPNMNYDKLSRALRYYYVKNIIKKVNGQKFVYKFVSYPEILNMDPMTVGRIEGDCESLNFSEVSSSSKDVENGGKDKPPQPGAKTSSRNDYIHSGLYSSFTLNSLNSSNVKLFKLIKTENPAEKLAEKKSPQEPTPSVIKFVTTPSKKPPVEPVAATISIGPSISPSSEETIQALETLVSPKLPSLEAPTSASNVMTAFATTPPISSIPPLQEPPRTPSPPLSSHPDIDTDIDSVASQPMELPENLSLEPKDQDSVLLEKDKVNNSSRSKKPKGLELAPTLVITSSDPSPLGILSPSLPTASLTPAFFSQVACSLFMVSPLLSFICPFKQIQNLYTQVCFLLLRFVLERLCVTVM
# In short: as §1
# ETV2 = molecular target: T9, ETV2 (Homo sapiens, UniProt O00321 1-342); settings: protein: recombinant; tags: N-terminal GST; dsDNA, one strand shown
# T9 sequence: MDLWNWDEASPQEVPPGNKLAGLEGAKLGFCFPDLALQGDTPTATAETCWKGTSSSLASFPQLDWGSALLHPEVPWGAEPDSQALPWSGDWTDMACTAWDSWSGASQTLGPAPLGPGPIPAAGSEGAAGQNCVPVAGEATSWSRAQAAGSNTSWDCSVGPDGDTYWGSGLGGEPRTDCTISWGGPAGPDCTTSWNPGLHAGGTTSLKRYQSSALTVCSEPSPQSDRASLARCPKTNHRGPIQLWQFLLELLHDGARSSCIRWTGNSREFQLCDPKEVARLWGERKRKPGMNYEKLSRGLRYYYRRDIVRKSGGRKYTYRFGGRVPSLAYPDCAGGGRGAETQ
# In short: as §1
# SPDEF = molecular target: T10, SPDEF (Homo sapiens, UniProt O95238 1-335); settings: protein: recombinant; tags: N-terminal GST; dsDNA, one strand shown
# T10 sequence: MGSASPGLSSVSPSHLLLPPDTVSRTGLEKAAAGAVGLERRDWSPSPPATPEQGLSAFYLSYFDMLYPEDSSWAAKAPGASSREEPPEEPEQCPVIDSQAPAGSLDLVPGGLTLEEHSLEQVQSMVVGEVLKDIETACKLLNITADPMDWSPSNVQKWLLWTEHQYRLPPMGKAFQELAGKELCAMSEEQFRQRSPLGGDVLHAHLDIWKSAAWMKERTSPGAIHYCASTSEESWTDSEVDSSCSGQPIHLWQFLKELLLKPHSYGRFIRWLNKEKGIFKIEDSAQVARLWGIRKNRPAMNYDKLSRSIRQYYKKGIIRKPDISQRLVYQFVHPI
# In short: as §1
# HSF1, sequence (Q00613 whole entry): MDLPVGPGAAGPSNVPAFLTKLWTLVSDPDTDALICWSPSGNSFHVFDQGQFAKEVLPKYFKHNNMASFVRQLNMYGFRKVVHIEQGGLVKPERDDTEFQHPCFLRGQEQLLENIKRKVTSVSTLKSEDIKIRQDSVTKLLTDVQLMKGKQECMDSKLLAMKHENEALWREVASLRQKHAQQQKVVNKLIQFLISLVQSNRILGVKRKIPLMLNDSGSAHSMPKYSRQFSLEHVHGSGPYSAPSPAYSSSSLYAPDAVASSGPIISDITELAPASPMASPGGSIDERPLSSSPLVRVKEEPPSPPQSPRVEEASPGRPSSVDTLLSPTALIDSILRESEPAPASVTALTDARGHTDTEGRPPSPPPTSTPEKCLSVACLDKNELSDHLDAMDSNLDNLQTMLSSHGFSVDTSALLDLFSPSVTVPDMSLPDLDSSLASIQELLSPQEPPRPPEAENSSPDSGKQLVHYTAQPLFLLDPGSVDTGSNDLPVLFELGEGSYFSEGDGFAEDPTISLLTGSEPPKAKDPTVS
# CRX, sequence (O43186 whole entry): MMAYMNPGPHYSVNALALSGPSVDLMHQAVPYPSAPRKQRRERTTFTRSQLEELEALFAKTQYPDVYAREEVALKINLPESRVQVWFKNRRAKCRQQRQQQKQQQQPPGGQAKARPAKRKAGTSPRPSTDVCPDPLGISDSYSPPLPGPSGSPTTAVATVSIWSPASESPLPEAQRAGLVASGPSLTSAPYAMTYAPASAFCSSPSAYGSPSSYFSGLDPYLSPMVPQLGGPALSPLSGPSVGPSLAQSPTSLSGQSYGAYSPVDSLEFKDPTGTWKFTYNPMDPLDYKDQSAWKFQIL
# ELF1, sequence (P32519 whole entry): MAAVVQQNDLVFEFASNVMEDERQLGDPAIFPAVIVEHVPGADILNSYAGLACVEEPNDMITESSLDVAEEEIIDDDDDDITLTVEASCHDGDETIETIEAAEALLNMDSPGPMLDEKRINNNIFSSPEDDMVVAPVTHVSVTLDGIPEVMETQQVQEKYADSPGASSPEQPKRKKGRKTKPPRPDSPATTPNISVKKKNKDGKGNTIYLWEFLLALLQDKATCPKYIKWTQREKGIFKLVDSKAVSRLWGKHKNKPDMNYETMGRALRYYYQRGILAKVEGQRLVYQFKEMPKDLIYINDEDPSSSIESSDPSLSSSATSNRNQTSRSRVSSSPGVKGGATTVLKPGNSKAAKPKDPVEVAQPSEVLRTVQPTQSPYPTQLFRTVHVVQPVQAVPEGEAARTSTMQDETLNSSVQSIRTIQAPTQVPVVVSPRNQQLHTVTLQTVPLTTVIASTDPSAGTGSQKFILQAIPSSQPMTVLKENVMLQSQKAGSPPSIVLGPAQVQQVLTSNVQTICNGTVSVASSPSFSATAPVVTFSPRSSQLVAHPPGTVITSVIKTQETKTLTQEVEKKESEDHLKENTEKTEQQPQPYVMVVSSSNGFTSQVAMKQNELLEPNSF
sequence,measurement,setting,value
ACTAGA,binding signal,ELK1,"1.02 fold enrichment (6-mer frequency, TF over GST control)"
same,binding signal,GABPA,"1.01 fold enrichment (6-mer frequency, TF over GST control)"
same,binding signal,ERG,"1 fold enrichment (6-mer frequency, TF over GST control)"
same,binding signal,ELF1,"1.02 fold enrichment (6-mer frequency, TF over GST control)"
same,binding signal,EHF,"1.01 fold enrichment (6-mer frequency, TF over GST control)"
same,binding signal,HSF1,"2.1 fold enrichment (6-mer frequency, TF over GST control)"
same,binding signal,SPIC,"1.03 fold enrichment (6-mer frequency, TF over GST control)"
same,binding signal,CRX,"1.16 fold enrichment (6-mer frequency, TF over GST control)"
same,binding signal,ERF,"1.05 fold enrichment (6-mer frequency, TF over GST control)"
AGAACC,binding signal,ERG,"1.01 fold enrichment (6-mer frequency, TF over GST control)"
same,binding signal,HSF1,"1.55 fold enrichment (6-mer frequency, TF over GST control)"
same,binding signal,SPIC,"1.03 fold enrichment (6-mer frequency, TF over GST control)"
same,binding signal,ELF3,"1.06 fold enrichment (6-mer frequency, TF over GST control)"
AGAACT,binding signal,HSF1,"1.63 fold enrichment (6-mer frequency, TF over GST control)"
same,binding signal,SPIC,"1.03 fold enrichment (6-mer frequency, TF over GST control)"
same,binding signal,CRX,"1.02 fold enrichment (6-mer frequency, TF over GST control)"
GAATAG,binding signal,HSF1,"1.11 fold enrichment (6-mer frequency, TF over GST control)"
same,binding signal,ELK4,"1.02 fold enrichment (6-mer frequency, TF over GST control)"
same,binding signal,ETV2,"1.03 fold enrichment (6-mer frequency, TF over GST control)"
same,binding signal,ERF,"1.08 fold enrichment (6-mer frequency, TF over GST control)"
same,binding signal,SPDEF,"1.02 fold enrichment (6-mer frequency, TF over GST control)"
